Bioassay records as filed in PubChem.
AmpC det inh: blocks E. coli AmpC beta-lactamase in presence of detergent | P00811 | purified AmpC, nitrocefin hydrolysis with detergent | Potency, µM (titrated, usually from 28.7 µM), for inactives: top-dose activity change, negative = inhibition | hit rate 0.09% among 71,000; active means well fitted curve in the direction sought with a large enough effect; inconclusive means small, poorly fitted or top-dose-only effect; further: on the % scale 0 is the no-effect control and ±100 the full control effect
Target sequence (P00811 whole entry, looked up): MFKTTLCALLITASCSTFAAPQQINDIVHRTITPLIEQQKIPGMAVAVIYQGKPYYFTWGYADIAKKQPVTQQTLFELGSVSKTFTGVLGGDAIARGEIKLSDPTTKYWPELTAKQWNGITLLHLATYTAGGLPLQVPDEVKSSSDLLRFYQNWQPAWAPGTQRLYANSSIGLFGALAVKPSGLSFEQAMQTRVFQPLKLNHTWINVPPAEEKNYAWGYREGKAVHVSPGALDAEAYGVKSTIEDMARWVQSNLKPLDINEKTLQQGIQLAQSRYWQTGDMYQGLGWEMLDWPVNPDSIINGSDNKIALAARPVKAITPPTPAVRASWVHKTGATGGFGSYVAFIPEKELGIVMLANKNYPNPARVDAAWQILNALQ
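E. coli AmpC (5.3 nM) in 20 mM phosphate pH 7.0 with 0.01% Triton X-100, preincubated 15 min RT with compound; nitrocefin (2 uL of 800 uM stock) hydrolysis followed by 480 nm absorbance every 20 s over 4 min.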
Prx2 Sm inh: blocks S. mansoni peroxiredoxin 2 enzymatic activity; AID 448; S. mansoni Prx2 activity coupled to TGR/GSH (TGR is thioredoxin glutathione reductase), NADPH fluorescence loss, qHTS; Potency, µM; hit rate 0.07% among 65,000
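Prx2 inhibition was measured as reduced NADPH consumption when electrons flowed from NADPH through TGR and glutathione to Prx2 and H2O2. Plates were read kinetically over 8 min; enzyme reagents were held at 4 deg C during dispensing.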
LT uptake inh: inhibitors of anthrax lethal toxin internalization; Cells, anthrax lethal toxin internalization, FRET ratio (460/530); Potency, µM (highest dose often 40 µM), inactives show at the highest dose activity change, negative = inhibition, hits mostly inhibitors; AID 912; hit rate 0.67% among 70,000; further: on the % scale 0 is the no-effect control and ±100 the full control effect; nearly all actives have a fitted effect of over 50% in size
AmpC inh no det: AmpC beta-lactamase inhibition, detergent-free assay. AID 585. hit rate 1.8% among 71,000. Potency, µM (series often up to 28.7 µM), for inactives: at the top dose activity change, negative = inhibition. AmpC nitrocefin hydrolysis, absorbance 480 nm, no detergent; further: % of control where 0% means no effect
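AmpC in 20 mM phosphate buffer pH 7.0 was preincubated 15 min at room temperature with compounds. Nitrocefin (800 uM stock) was then added and hydrolysis followed at 480 nm every 20 s for 4 min.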
* marks the source's active call; other numbers are inactive results; ? = inconclusive; . = no result given; [ ] = another dose, or the depositor's remark. Hits are enriched below; roughly 2.4% of the tested compounds scored in any of these assays. Unless noted, the call rests on the fitted dose curve. Potency means the concentration at half of the fitted maximal effect.

SMILES	AmpC det inh	Prx2 Sm inh	LT uptake inh	AmpC inh no det
Cc1ccc2c(c1)NC(=O)C(CC(=O)NCCN(C)C)O2 (stereo unspecified)	12%	>57	-1%	3.2µM*[single pt active]
FC(F)(F)c1ccccc1-c1ccc2ncnc(NCc3cccnc3)c2c1	12%	>57	-12%	103%
CCOC(=O)N1CCN(C(=O)c2cnn3ccccc23)CC1	25%	>57	5%	4µM*[single pt active]
CCOc1ccc(N(CC(=O)Nc2ccc(C)cc2)S(=O)(=O)c2c(C)noc2C)cc1	7%	>57	?	3%
CN1CCN(C(=O)c2cc3c(s2)-c2ccccc2S(=O)(=O)C3)CC1	11%	>57	-3%	4µM*[single pt active]
COc1cccc(Cn2c(=O)c(-c3cccc(Cl)c3)nc3cncnc32)c1	-6%	>57	-5%	21%
CN1CCCC[C@@H]1CCN1c2ccccc2Sc2ccc(S(C)=O)cc21 (stereo partly specified)	-2%[5.75 µM]	>57	-1%[8 µM]	-2%[5.75 µM]
COc1ccc2[nH]cc(CCNc3ncnc4ccc(-c5ccccc5OC)cc34)c2c1	9%	>57	10µM*	10%
O=CN1C[C@H]2C[C@@H](C1)c1cccc(=O)n1C2	3%	>57	-11%	5%
O=c1c2ccccc2sn1-c1cc(S(=O)(=O)N2CCOCC2)ccc1N1CCOCC1	-4%	>57	0.16µM*	99%
Clc1cc(Cl)c(-c2cc(Cl)c(Cl)cc2Cl)cc1Cl	9%	.	3.2µM*	-5%
CCN1C(=O)[C@@H]2[C@H]3C(=CC[C@@H]2C1=O)C1(OCCCO1)[C@H]1O[C@@H]1[C@H]3O	.	.	-6%[8 µM]	.
CCCC[N+](=O)[O-]	8%	.	-20%	-1%
Nc1c(S(=O)(=O)O)cc(Nc2cccc(S(N)(=O)=O)c2)c2c1C(=O)c1ccccc1C2=O	-11%[5.75 µM]	>57	?	-6%[5.75 µM]
c1ccc(-c2nnc3sc(CN4CCC5(CC4)OCCO5)cn23)cc1	-4%	>57	8%	5%
CC1CCN(C(=O)CSc2nnc(Cn3c(=O)sc4ccccc43)n2C)CC1	16%	>57	2%	?
COc1ccccc1-n1c(SCC(=O)NC(C)(C)C)nc(O)cc1=O	-2%	>57	?	-4%
Cc1ccccc1C1CC(c2ccccc2)Nc2ncnn21 (stereo unspecified)	10%	>57	-23%	4µM*[single pt active]
O=C(/C=C\c1ccc(O)c(O)c1)O[C@H]1C[C@@](O)(C(=O)O)C[C@H](O)[C@@H]1O	-2%	>57	?	4%
Cn1c(=O)c2nc(-c3ccc(Cl)cc3Cl)oc2c2ccccc21	13%	>57	-19%	2.5µM*
COc1ccccc1CNc1nc(-c2cccc(C#N)c2)nc2ccccc12	10%	>57	?	?
O=C(N/N=C\c1ccccc1O)c1ccccc1O	-1%	>57	?	16µM*
CN1CCN([C@@H]2Cc3ccccc3Sc3ccc(Cl)cc32)CC1	0%	>57	?	63%
Oc1cccc2ccc(SSc3ccc4cccc(O)c4n3)nc12	-4%[5.75 µM]	>57	-4%[8 µM]	-30%[5.75 µM]
Cn1c(=O)c2cc(S(=O)(=O)NC(Cc3ccccc3)C(=O)NCc3ccco3)ccc2n(C)c1=O (stereo unspecified)	10%	>57	-4%	4µM*[single pt active]
SMILES	AmpC det inh	Prx2 Sm inh	LT uptake inh	AmpC inh no det
CCN(CC)CCCNC(=O)c1cc2c(=O)n(C)c3ccccc3c2n1C	9%	.	10µM*	?
COc1ccc(OCc2nnc3n2N=C(c2ccc(OC)cc2)CS3)cc1	14%	>57	-1%	4µM*[single pt active]
Cc1cc(NC(=O)CSc2ncnc3sc4c(c23)CCC(C)C4)no1 (stereo unspecified)	-4%	>57	-1%	5µM*
O=C(O)c1oc(C(=O)O)c(C(=O)O)c1C(=O)O	-1%[5.75 µM]	>57	2%[8 µM]	6%[5.75 µM]
Cn1c(=O)c2cc(S(=O)(=O)NC(C(=O)NCc3cccnc3)c3ccccc3)ccc2n(C)c1=O (stereo unspecified)	14%	>57	-7%	4µM*[single pt active]
CO[C@]1(NC(=O)Cc2cccs2)C(=O)N2C(C(=O)O)=C(COC(N)=O)CS[C@H]21	5µM*	>26	5µM*	5µM*
NC[C@H](O)c1cc(O)c(O)cc1F	-1%	>26	-5%	-3%
Cc1cc(NC(=O)CCS(=O)(=O)c2nc(-c3ccccc3)cc(C(F)(F)F)n2)no1	-3%	>57	7.9µM*	-11%
Cc1n[nH]c(C)c1S(=O)(=O)N(CC(=O)N1CCc2ccccc21)c1ccc(C(C)C)cc1	11%	>57	6%	4µM*[single pt active]
O=C(O)CCCCCC[C@@H]1C(=O)NC(=O)N1CC[C@@H](O)C1CCCCC1	-2%	>57	3%	-2%
CCOC(=O)c1sc(NC(=O)CSc2nnc(-c3ccco3)n2CC)c(C(=O)OCC)c1C	11%	>57	10µM*	86%
Cn1c(C(=O)N2CCCC2)cc2c(=O)n(C)c3ccccc3c21	12%	>57	2%	11%
N#Cc1c(NC(=O)CSc2ncnc3sccc23)oc(-c2ccco2)c1-c1ccco1	12%	>57	?	7.9µM*
COc1ccccc1-n1c(SC)nc(O)cc1=O	11%	>57	-12%	2.5µM*[single pt active]
COC(=O)CSCc1nc2ccccc2[nH]c1=O	22%	>57	6%	4µM*[single pt active]
CCCCNc1nc(C)nc2c1nc(-c1ccccc1)n2CCCN1CCCCC1C (stereo unspecified)	7%	.	-8%	62%
COCCNC(=O)CN1C(=O)COc2ccc(Cl)cc21	0%	>57	-1%	-14%
CC[C@@H]1OC(=O)[C@@H](C)[C@H](O[C@@H]2C[C@@](C)(OC)[C@@H](O)[C@H](C)O2)[C@H](C)[C@H](O[C@@H]2O[C@@H](C)C[C@@H](N(C)C)[C@H]2O)[C@@](C)(O)C[C@H](C)C(=O)[C@@H](C)[C@H](O)[C@@]1(C)O	-1%	>57	?	15%
COC(=O)c1ccc2c(c1)NC(=O)C1CCCN21 (stereo unspecified)	27%	>57	?	4µM*[single pt active]
C=C(C)CSc1nc(N)c(C#N)c(-c2ccc(C)cc2)c1C#N	19%	>57	?	6.3µM*
Cc1nn(Cc2ccc(Cl)cc2)c(C)c1NC(=O)c1cc(-c2ccco2)on1	-6%	>57	-18%	25%
CC[C@]1(O)C[C@H]2CN(CCc3c([nH]c4ccccc34)[C@](C(=O)OC)(c3cc4c(cc3OC)N(C=O)[C@H]3[C@@](O)(C(=O)OC)[C@H](OC(C)=O)[C@@]5(CC)C=CCN6CC[C@]43[C@H]65)C2)C1	-1%	>26	?	161%
Nc1c(S(N)(=O)=O)cc(S(N)(=O)=O)cc1S(N)(=O)=O	-4%[5.75 µM]	>57	?	-6%[5.75 µM]
O=C(Nc1nc(-c2ccc(S(=O)(=O)N3CCCC3)cc2)cs1)c1cccs1	-1%	>57	-26%	-12%
CN(CC(=O)NC1CCCCCCC1)S(=O)(=O)c1cccc2cccnc12	3%	>57	-9%	4µM*[single pt active]
Cc1cc(-c2ccc(N=Nc3cc(S(=O)(=O)O)c4ccccc4c3N)c(C)c2)ccc1N=Nc1cc(S(=O)(=O)O)c2ccccc2c1N	13µM*	.	?	5µM*
Clc1cccc(-c2nc(-c3ccccn3)no2)c1	-1%	>57	-4%	11%
O=C1c2ccccc2C(Nc2ccc3c(c2)OCCO3)N1Cc1ccc2c(c1)OCO2 (stereo unspecified)	11%	>57	?	4µM*[single pt active]
